Screens (PubChem)
TDP-43 yeast inh: rescues yeast growth from TDP-43 toxicity. TDP-43 expressing yeast growth rescue, BacTiter-Glo, 24 h. Potency, µM (series often up to 46.1 µM), most hits filed as activators. hit rate 1.8% among 410,000. AID 652104; also: nearly all actives have a fitted effect of over 50% in size
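Readout is BacTiter-Glo luminescence of cell growth, so inhibitors register as activators. TDP-43-expressing yeast at OD600=0.02 in galactose medium, after raffinose pregrowth to mid-log, were incubated with compound for 24 hr at 30 deg C.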
Mito fusion yeast: inhibitors of mitochondrial division or activators of mitochondrial fusion; S. cerevisiae fusion-defective mutant growth rescue, CellTiterGlo 48 h; Potency, µM (highest dose often 46.1 µM), actives largely listed as activators; hit rate 0.23% among 320,000; AID 485298; also: nearly all actives have a fitted effect of over 45% in size
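Yeast fusion mutant, YPEG (non-fermentable carbon), compound, 48 h at 37C non-permissive; CellTiterGlo added, 10 min RT, luminescence read. Rescued growth = division inhibition.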
Abeta rescue: A-beta toxicity reversal in yeast; yeast expressing A-beta42, growth rescue, OD600, 48 h; response scale: 0% DMSO, 100% iron-clioquinol control; Potency, µM (top dose mostly 46.1 µM), usual class: activators; hit rate 0.063% among 410,000; AID 1347071; also: nearly all actives have a fitted effect of over 55% in size
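Yeast growth medium received pinned compounds, then yeast cells expressing toxic A-beta were added; plates incubated at 30 C for 48 hr. Growth read as absorbance at 600 nm, normalized to DMSO and equimolar FeCl3 plus clioquinol controls.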
FUS suppressor: suppressors of FUS proteinopathy in yeast; S. cerevisiae FUS-expressing, growth rescue, OD600, 24 h; Potency, µM (titrated, usually from 76.6 µM), actives largely listed as activators; hit rate 0.24% among 390,000; AID 1347120; also: nearly all actives have a fitted effect of over 55% in size
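Galactose (2%) drives FUS expression in yeast precultured in raffinose; seeding density OD 0.005. Test compounds incubated 24hr at 30C and 99% humidity before absorbance at 600 nm was measured.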
aSyn yeast inh: rescues yeast growth from alpha-synuclein toxicity; Yeast expressing alpha-synuclein, growth rescue, BacTiter-Glo, 24 h; Potency, µM (top dose mostly 46.1 µM), most hits filed as activators; hit rate 0.14% among 370,000; AID 652106; also: nearly all actives have a fitted effect of over 65% in size
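Screening used galactose-induced yeast with toxic alpha-synuclein levels, exposed to compound for 24 hr at 30 deg C. Cell growth, read with BacTiter-Glo luminescence, gave the measured signal.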
Numbers stand for hits; [ ] = remark or other dose. Rows were chosen to be rich in hits. Some 2.2% of all compounds tested hit in one or more screens of this group. Calls follow the shape of the dose curve; as a rule, active = well fitted curve in the direction sought with a large enough effect; inconclusive = small, poorly fitted or top-dose-only effect, or another doubt; inactive = no such curve, though single readings can be large; an effect the other way counts as inactive or inconclusive.

CCc1nc2ccc(C(=O)N3CCN(S(=O)(=O)CC)CC3)cn2c1N(C)Cc1cccs1 was read as TDP-43 yeast inh inactive, Abeta rescue inactive, FUS suppressor inactive and aSyn yeast inh inactive.
For CSc1nc(S(=O)(=O)c2ccc(C)cc2)c(Cl)s1 the results were TDP-43 yeast inh 13µM, Mito fusion yeast inactive, Abeta rescue inactive, FUS suppressor inactive and aSyn yeast inh inactive.
CCc1ccccc1NC(=O)c1cc2sccc2n1C was read as TDP-43 yeast inh 13µM, Mito fusion yeast inactive, Abeta rescue inactive, FUS suppressor inactive and aSyn yeast inh inactive.
For COc1ccc(Cl)cc1NC(=O)COC(=O)C1CC1 the results were TDP-43 yeast inh inactive, Mito fusion yeast inactive, Abeta rescue inconclusive, FUS suppressor inactive and aSyn yeast inh inactive.
For COc1cc(C#Cc2c(-c3cncn3C)n(C)c3ccc(-c4cnc(OC)nc4)cc23)cc(OC)c1 the results were TDP-43 yeast inh 11.2µM, Mito fusion yeast inconclusive, Abeta rescue inactive, FUS suppressor inactive and aSyn yeast inh inactive.
CCOC(=O)c1nnn(-c2nonc2N)c1CSc1ccccc1 was read as TDP-43 yeast inh inconclusive, Mito fusion yeast inactive, Abeta rescue inactive, FUS suppressor inactive and aSyn yeast inh inactive.
For CCOc1ccc(/C=C(\C#N)C(=O)c2c(C)[nH]c3ccccc23)cc1OC the results were TDP-43 yeast inh 20µM, Mito fusion yeast inactive, Abeta rescue inactive, FUS suppressor inactive and aSyn yeast inh inactive.
Screening Cc1cccn2c(=O)c(/C=C(\C#N)C(N)=O)c(N3CCN(c4cccc(Cl)c4)CC3)nc12 returned TDP-43 yeast inh 25µM, Mito fusion yeast inconclusive, Abeta rescue inactive, FUS suppressor inconclusive and aSyn yeast inh inactive.
Screening CC(=O)c1cccc(NC(=O)c2sc(-n3nc(C)c(Cc4ccccc4)c3C)nc2C)c1 returned TDP-43 yeast inh inactive, Abeta rescue inactive and FUS suppressor inactive.
Cc1oc(-c2cccs2)nc1CN1CCC(c2ccccc2)CC1 was read as TDP-43 yeast inh inactive, Mito fusion yeast inactive, Abeta rescue inactive, FUS suppressor inactive and aSyn yeast inh inactive.
`COC(=O)[C@]12C[C@H](CC(=O)N3CCN(C(=O)c4ccco4)CC3)C(=O)N(Cc3ccc(Cl)cc3Cl)C1=C[C@H](C(C)(C)C)O[C@@H]2C` gave FUS suppressor 11µM.
Screening Cc1cnc(CNc2nc3cc(-c4ccccc4C)sc3c(=O)n2C)cn1 returned TDP-43 yeast inh 35µM, Abeta rescue inactive, FUS suppressor inactive and aSyn yeast inh inactive.
`COc1ccc2c(c1)CC[C@@H]1[C@@H]2CC[C@]2(C)[C@@H](C(=O)O)C[C@@H]12` gave TDP-43 yeast inh 20µM, Mito fusion yeast inconclusive, Abeta rescue inactive, FUS suppressor inactive and aSyn yeast inh inactive.
COc1ccccc1CNC(=O)CCCn1c(=O)c2ccccc2n(Cc2ccc(F)cc2)c1=O was read as TDP-43 yeast inh inactive, Abeta rescue inactive and FUS suppressor inactive.
`Cc1ccc(CSc2cn(CC(=O)N3CCCC3)c3ccccc23)cc1` gave TDP-43 yeast inh 22.4µM, Abeta rescue inactive and FUS suppressor inconclusive.
Screening Cn1nnc(NC(=S)NC(=O)c2cccc3ccccc23)n1 returned TDP-43 yeast inh inactive, Mito fusion yeast inactive, Abeta rescue 11.2µM, FUS suppressor inactive and aSyn yeast inh inactive.
For CC(=O)c1c(C)oc2ccc(N(C(=O)c3ccncc3)S(=O)(=O)c3ccc(F)cc3C)cc12 the results were TDP-43 yeast inh 20µM, Abeta rescue inactive and FUS suppressor inconclusive.
For CCCC(c1nnnn1C(C)(C)C)N1CCN(Cc2ccccc2OC)CC1 (stereo not given) the results were TDP-43 yeast inh inactive, Mito fusion yeast inactive, Abeta rescue inactive, FUS suppressor inactive and aSyn yeast inh inactive.
For CCOC(=O)/C(=C\c1ccccc1)C(=O)c1cc(C(C)=O)c(Nc2ccccc2)s1 the results were TDP-43 yeast inh inactive, Mito fusion yeast inactive, Abeta rescue inactive, FUS suppressor inactive and aSyn yeast inh inactive.
COCC(=O)N1CCC(Oc2ccc(C(=O)N[C@H](C(=O)OC)C(C)C)cc2)CC1 was read as TDP-43 yeast inh inactive, Mito fusion yeast inactive, Abeta rescue inactive, FUS suppressor inactive and aSyn yeast inh inactive.
Cc1ccc2c(c1)c(C)c(C)n2CC(O)Cn1nc(C)cc1C (stereo not given) was read as TDP-43 yeast inh inconclusive, Mito fusion yeast inactive, Abeta rescue inconclusive, FUS suppressor inactive and aSyn yeast inh inactive.
COc1ccc(OC)c(N(CC(=O)NCCSC2CCCCC2)S(=O)(=O)c2ccccc2)c1 was read as TDP-43 yeast inh inactive, Mito fusion yeast inactive, Abeta rescue inactive and aSyn yeast inh inactive.
`COc1cccc(C(NC(C)=O)c2nc(-c3ccc4ccccc4c3)cs2)c1` (stereo not given) gave TDP-43 yeast inh inconclusive, Abeta rescue inactive, FUS suppressor inconclusive and aSyn yeast inh inconclusive.
For CCCCCOc1ccc(OC(=O)c2ccncc2)cc1 the results were TDP-43 yeast inh 35µM, Mito fusion yeast inactive, Abeta rescue inactive, FUS suppressor inactive and aSyn yeast inh inactive.
`O=c1c2ccccc2oc2ccc(C#CC3(O)CCCCC3)cc12` gave TDP-43 yeast inh 20µM, Abeta rescue inactive, FUS suppressor inconclusive and aSyn yeast inh inactive.
For Cc1ccc2c(C(=O)CN3CCC(C(N)=O)CC3)c(C)[nH]c2c1 the results were Mito fusion yeast inactive.
For c1csc(Cn2c(-c3cccs3)nc3ccccc32)c1 the results were TDP-43 yeast inh 13µM, Mito fusion yeast inactive, Abeta rescue inactive, FUS suppressor inactive and aSyn yeast inh inactive.
COCC(=O)Nc1ccc2c(c1)[C@@H]1C[C@H](CC(=O)OC)O[C@@H](CO)[C@@H]1O2 was read as TDP-43 yeast inh inconclusive, Abeta rescue inactive, FUS suppressor inactive and aSyn yeast inh inactive.
`O=C(COc1ccccc1)N1CCN(c2ncnc3c2cnn3-c2ccccc2)CC1` gave TDP-43 yeast inh 14µM, Mito fusion yeast inactive, Abeta rescue inactive, FUS suppressor inactive and aSyn yeast inh inactive.
Screening C#CCNC(=O)C[C@H]1C[C@@]2(C(=O)OC)C(=C[C@H](C3CCCC3)O[C@@H]2C)N(Cc2ccco2)C1=O returned FUS suppressor inactive.
For O=C(Nc1cccc2ccccc12)c1ccco1 the results were TDP-43 yeast inh 16µM, Abeta rescue inactive, FUS suppressor inactive and aSyn yeast inh inactive.
For Cn1nnc2c(NCc3ccc(Cl)cc3)ncnc21 the results were TDP-43 yeast inh 11.2µM, Abeta rescue inactive and FUS suppressor inactive.
`O=C(COC(=O)/C=C/c1ccc(Cl)c(Cl)c1)NC1CCCC1` gave TDP-43 yeast inh 10µM, Mito fusion yeast inactive, Abeta rescue inactive, FUS suppressor inactive and aSyn yeast inh inactive[1.84 µM].
Screening CCC(C(=O)Nc1cc(F)ccc1F)n1nc(-c2cc(C)ccc2C)ccc1=O (stereo not given) returned TDP-43 yeast inh 22µM, Abeta rescue inactive and FUS suppressor inactive.
